# Active and inactive are the calls of the source.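 Rule for the calls, unless noted: active = mean z-score across replicates of 1.96 or higher in either the MELAS or the Rieske mutant cell line; inactive = the rest.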 Where a SMILES comes first, the peptide text is derived from it. The star is where a group is joined. Cbz = O=C(OCc1ccccc1)*; CH2F = FC*
# Legend:
# [1] = sensitizers of A549 cells to miR-34 induction, primary screen, imaging, A549 dox-inducible miR-34, nuclei and caspase counts (AID 1347080;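 active = compounds whose cell count with miR-34 switched on is under 0.7 times the count with it off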); conditions: A549 miR-34 inducible, Hoechst nuclei count, 48 h
# [2] = survival rescue of mitochondrial mutant cells in low glucose, primary screen, MELAS cybrids, Rieske KO mouse fibroblasts, CellTiter-Glo (AID 1508586);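 note: z relative to plate mean and SD of compound and empty wells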
# [3] = stronger effect = lower value, cell number ratio, induced over uninduced
# [4] = measured here: relative caspase fold change +Dox/-Dox
# [5] = measured here: total cells with miR-34 induction, stronger effect = lower value
# [6] = measured here: total cells without miR-34 induction
# [7] = MELAS cybrid survival, CellTiter-Glo 48 h, stronger effect = higher value
# [8] = Rieske KO mouse fibroblast survival, CellTiter-Glo 72 h
# Note: test concentration not given here.
Structure (SMILES),"fold change [1, 3]","fold change [1, 4]","cell count [1, 5]","cell count [1, 6]","z-score [2, 7]","z-score [2, 8]"
O=C(Oc1cc(S(=O)(=O)c2ccccc2)ccc1[N+](=O)[O-])c1ccc(Cl)cc1,0.897 (inactive),0.914,8540,9520,-0.507 (inactive),-2.16
C=C1C(=CC=C2CCC[C@]3(C)C(C(C)CCCC(C)C)CC[C@@H]23)CC(O)CC1O (stereo partly drawn),0.908 (inactive),0.753,6380,7020,0.162 (inactive),0.335
CC1(C)S[C@H]2C(NC(=O)C(N)c3ccccc3)C(=O)N2C1C(=O)O (stereo partly drawn),0.913 (inactive),0.727,8130,8910,-0.295 (inactive),-0.19
O=C(c1ccc(C=Cc2n[nH]c3ccccc23)cc1)N1CCNCC1,0.879 (inactive),0.981,2420,2750,0.658 (inactive),-1.76
CCOC(=O)C(CCc1ccccc1)NC1CCCN2CCCC(C(=O)O)N2C1=O (stereo not drawn),0.927 (inactive),0.673,7550,8150,-0.275 (inactive),-0.0266
COC(=O)CCSCc1ccc(-c2onc(C)c2NC(=O)OC(C)c2ccccc2Cl)cc1 (stereo not drawn),0.847 (inactive),0.706,6550,7730,-0.226 (inactive),-0.128
COc1ccnc2[nH]cc(C(=O)C(=O)N3CCN(C(=O)c4ccccc4)CC3C)c12 (stereo not drawn),0.955 (inactive),0.698,9920,10400,-0.419 (inactive),0.811
CN1CC[C@H](c2c(O)cc(O)c3c(=O)cc(-c4ccccc4Cl)oc23)C(O)C1 (stereo partly drawn),0.938 (inactive),1.82,1600,1700,3.42 (active),-0.841
CC(C)c1c(C(=O)Nc2ccccc2)c(-c2ccccc2)c(-c2ccc(F)cc2)n1CCC(O)CC(O)CC(=O)O (stereo not drawn),1.21 (inactive),0.989,5220,4330,0.917 (inactive),-1.34
CC1CNc2c(cccc2S(=O)(=O)N[C@@H](CCCN=C(N)N)C(=O)N2CCC(C)CC2C(=O)O)C1 (stereo partly drawn),0.97 (inactive),0.669,7750,7990,-0.261 (inactive),-0.0788
Cc1ccccc1CN1C2=NCCN2C(=O)C2=C1CCN(Cc1ccccc1)C2,0.955 (inactive),0.31,8710,9120,-0.516 (inactive),0.0586
C=CCc1cccc(C=NNC(=O)CN2CCN(Cc3ccccc3)CC2)c1O,0.992 (inactive),0.755,3820,3850,-0.146 (inactive),-1.03
OC(CC1c2ccccc2-c2cncn21)C1CCCCC1 (stereo not drawn),0.992 (inactive),0.351,8340,8410,-0.436 (inactive),-0.0844
NC(Cc1c[nH]c2ccc(O)cc12)C(=O)O (stereo not drawn),0.876 (inactive),0.739,8790,10000,-0.256 (inactive),0.553
C=C1CCC(O)CC1=CC=C1CCC[C@]2(C)C(C(C)C=CC(C)C(C)C)CC[C@@H]12 (stereo partly drawn),0.949 (inactive),0.581,7890,8320,-0.149 (inactive),-0.174
COc1ccc(CNCc2cccc3ccccc23)cc1,0.918 (inactive),0.638,8220,8960,-0.404 (inactive),-0.0397
O=C(NCCO)c1cccc(-c2cc(Nc3ccc(OC(F)(F)F)cc3)ncn2)c1,0.847 (inactive),0.626,7400,8740,-0.469 (inactive),0.943

Structure (SMILES),"fold change [1, 3]","fold change [1, 4]","cell count [1, 5]","cell count [1, 6]","z-score [2, 7]","z-score [2, 8]"
CCOc1nc2cccc(C(=O)O)c2n1Cc1ccc(-c2ccccc2-c2noc(=O)[nH]2)cc1,0.988 (inactive),0.55,8580,8680,-0.267 (inactive),-0.0268
C=CCC1C=C(C)CC(C)CC(OC)C2O[C@@](O)(C(=O)C(=O)N3CCCC[C@H]3C(=O)OC(C(C)=CC3CCC(O)C(OC)C3)C(C)C(O)CC1=O)C(C)CC2OC (stereo partly drawn),0.917 (inactive),0.834,7870,8580,-0.545 (inactive),0.683
OC(CNCC(O)[C@H]1CCc2cc(F)ccc2O1)[C@@H]1CCc2cc(F)ccc2O1 (stereo partly drawn),0.966 (inactive),0.954,6580,6810,1.33 (inactive),0.256
COC(=O)CC(NC(=O)C(C)NC(=O)C(NC(=O)OCc1ccccc1)C(C)C)C(=O)CF (stereo not drawn) (Cbz-Val-Ala-Asp(OMe)-CH2F; configuration not given here),0.936 (inactive),0.758,8620,9210,-0.172 (inactive),-0.115
CC1(C)SC2C(NC(=O)C(C(=O)O)c3ccsc3)C(=O)N2C1C(=O)O (stereo not drawn),0.763 (inactive),0.814,7330,9600,-0.203 (inactive),-0.146
O=C(NN=Cc1ccc(O)c(O)c1)c1cc2ccccc2cc1O,0.949 (inactive),0.497,8120,8550,-0.481 (inactive),0.559
COCC(=O)NCC=Cc1ccc2ncnc(Nc3ccc(Oc4ccc(C)nc4)c(C)c3)c2c1,0.862 (inactive),1.21,5970,6930,-0.531 (inactive),1.09
CC(=O)SC1CC2=CC(=O)CC[C@]2(C)[C@@H]2CC[C@@]3(C)[C@@H](CC[C@]34CCC(=O)O4)[C@H]12 (stereo partly drawn),0.898 (inactive),0.8,7310,8140,-0.198 (inactive),-0.323
CCC(C)C(NC(=O)C(CCC(=O)O)NC(=O)C(CC(C)C)NC(=O)C1CN=C(C(N)C(C)C)S1)C(=O)NC1CCCCNC(=O)C(CC(N)=O)NC(=O)C(CC(=O)O)NC(=O)C(Cc2cnc[nH]2)NC(=O)C(Cc2ccccc2)NC(=O)C(C(C)CC)NC(=O)C(CCCN)NC1=O (stereo not drawn),1.05 (inactive),0.927,7610,7240,-0.25 (inactive),-0.261
O=C(CCc1ccc(O)cc1)c1c(O)cc(O)cc1OC1OC(CO)C(O)C(O)C1O (stereo not drawn),0.988 (inactive),0.673,10200,10400,-0.378 (inactive),0.518
COC(=O)NC(C)CNc1nccc(-c2cn(C(C)C)nc2-c2cc(Cl)cc(NS(C)(=O)=O)c2F)n1 (stereo not drawn),0.982 (inactive),0.272,5200,5290,0.61 (inactive),1.4
COc1cc(F)c(F)c(Nc2ccc(I)cc2F)c1NS(=O)(=O)C1(CC(O)CO)CC1 (stereo not drawn),0.923 (inactive),0.76,2970,3220,-0.764 (inactive),-0.645
Cc1cc(Nc2ccc(NC(=O)c3ccc(Nc4ccnc5ccccc45)cc3)cc2)nc(N)n1,0.978 (inactive),0.411,6080,6210,-0.384 (inactive),-1.35
CC1(C)S[C@@H]2C(NC(=O)C(N)c3ccc(O)cc3)C(=O)N2C1C(=O)O (stereo partly drawn),0.958 (inactive),0.664,9670,10100,-0.365 (inactive),0.721
CN1CCc2nc(C(=O)NC3CC(C(=O)N(C)C)CCC3NC(=O)C(=O)Nc3ccc(Cl)cn3)sc2C1 (stereo not drawn),0.965 (inactive),0.478,8860,9180,-0.402 (inactive),-0.373
CNCc1ccc(C)c(NC(=O)c2ccc(Nc3nc(-c4ccccc4)c4ccccc4n3)cc2)c1,0.989 (inactive),0.59,6570,6650,-0.615 (inactive),-0.107

# From PubChem BioAssay
